Test [1] deals with Acetylcholinesterase (Homo sapiens) (UniProt P22303). Nature of the test: Acetylcholinesterase (AChE) small molecule antagonists: enzyme-based qHTS assay (AID 1347397). Note: nearly all actives have a fitted effect of over 55% in size. Note: potency is the fitted concentration of half-maximal effect. The following applies: Potency: AChE enzyme activity inhibition; outcome: AChE enzyme activity inhibition. An outline of the steps:
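Human recombinant acetylcholinesterase; substrate acetylthiocholine; thiocholine quantified with DTNB (colorimetric). Compound preincubation 30 min RT; reaction 10 min RT.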

For test [2] the target is unchanged. As to the kind of experiment: Acetylcholinesterase (AChE) small molecule antagonists: fluorescence cell-based qHTS assay (AID 1347398). Note: nearly all actives have a fitted effect of over 50% in size. Note: potency is the fitted concentration of half-maximal effect. The note with it: Potency: AChE activity; outcome: AChE activity. An outline of the steps:
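Thiocholine generated from acetylthiocholine by SH-SY5Y cell AChE is detected with Thiolite Green (Ex/Em 490/520 nm) after 40 min at room temperature, following 30 min compound pretreatment at 37 C.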
On the technique in general: qHTS replaces the single test concentration by a dilution series.

Test [3] shares this target. Nature of the test: Acetylcholinesterase (AChE) small molecule antagonists: enzyme-based qHTS assay with human liver microsomes (AID 1347399). Note: nearly all actives have a fitted effect of over 60% in size. The note with it: Potency: qHTS inhibition; outcome: qHTS inhibition. An outline of the steps:
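Recombinant human AChE (50 mU/mL in the enzyme mix) and human liver microsomes (0.25 mg/mL final) were preincubated with compound and NADPH (0.25 mg/mL final) for 30 min at 37 C. Acetylthiocholine/DTNB was then added; thiocholine was read colorimetrically after 10 min at room temperature.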

Records with an inconclusive call do not appear. Active and inactive are the calls of the source. Calls come from the whole dose curve.

Chain of Acetylcholinesterase (Homo sapiens) (P22303 whole entry, looked up): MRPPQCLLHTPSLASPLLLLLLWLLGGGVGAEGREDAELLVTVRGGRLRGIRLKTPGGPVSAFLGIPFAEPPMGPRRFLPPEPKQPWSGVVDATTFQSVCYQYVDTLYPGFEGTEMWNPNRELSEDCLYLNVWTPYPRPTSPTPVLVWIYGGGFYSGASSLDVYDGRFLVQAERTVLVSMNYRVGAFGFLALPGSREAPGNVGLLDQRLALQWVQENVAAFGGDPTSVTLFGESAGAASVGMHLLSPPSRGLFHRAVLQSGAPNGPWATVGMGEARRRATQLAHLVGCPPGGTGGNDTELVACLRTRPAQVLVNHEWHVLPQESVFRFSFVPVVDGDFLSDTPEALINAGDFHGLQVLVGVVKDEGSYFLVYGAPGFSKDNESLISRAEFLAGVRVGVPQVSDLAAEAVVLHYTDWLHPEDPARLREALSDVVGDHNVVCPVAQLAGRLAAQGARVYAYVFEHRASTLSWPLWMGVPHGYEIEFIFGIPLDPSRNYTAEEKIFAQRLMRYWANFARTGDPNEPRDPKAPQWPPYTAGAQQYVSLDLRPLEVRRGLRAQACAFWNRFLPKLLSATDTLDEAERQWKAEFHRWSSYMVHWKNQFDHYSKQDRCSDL

For the molecule `CCCCCCCCCCCC[N+](C)(C)CCCCCCCCCCCC`, the Potency in test [1] was 28.3 µM (active); in test [2] it was 63.3 µM (active).

With `CN1CCC(=C2c3ccccc3CC(=O)c3sccc32)CC1`, the Potency result in test [1] and in test [2] was “inactive” each time.

For the molecule `COC(=O)[C@H]1[C@H]2C[C@@H]3c4[nH]c5cc(OC)ccc5c4CCN3C[C@H]2C[C@@H](OC(=O)COc2ccc(OC)cc2)[C@@H]1OC`, the Potency result in test [1] and in test [2] was “inactive” throughout.

Regarding `CCNS(=O)(=O)c1ccc(C)cc1`, the Potency entry in test [1], in test [2] and in test [3] was “inactive” in each case.

Regarding `CCC(C)OC(C)CC` (configuration not stated), the Potency result in test [1], in test [2] and in test [3] was “inactive” in each case.

As for `CCCCCCOC(=O)C(C)CC` (configuration not stated), the Potency entry in test [1], in test [2] and in test [3] was “inactive” throughout.

Consider `Cc1c(C(=O)NN2CCCCC2)nn(-c2ccc(Cl)cc2Cl)c1-c1ccc(Cl)cc1`, for which the Potency result in test [1] and in test [2] was “inactive” in each case.

With `CCCCCCCC(=O)N(C)C`, the Potency result in test [1], in test [2] and in test [3] was “inactive” in each case.

As to `COC(=O)c1cc(Cl)ccc1OC`, the Potency entry in test [1] and in test [2] was “inactive” throughout.

For `Nc1cccnc1N`, the Potency result in test [1] and in test [2] was “inactive” in each case.

With `CC(C)CCCC(C)NCCC(C)C` (configuration not stated), the Potency entry in test [1] and in test [2] was “inactive” each time.

With `CCOC(=O)c1ccc(N(C)C)cc1`, the Potency entry in test [1], in test [2] and in test [3] was “inactive” in each case.

Turning to `CCCn1cc[n+](C)c1C`, the Potency entry in test [1], in test [2] and in test [3] was “inactive” in each case.

Turning to `CC(C(=O)O)c1ccc(C(=O)c2ccccc2)s1` (configuration not stated), the Potency result in test [1], in test [2] and in test [3] was “inactive” in each case.

In the case of `CC(=O)Oc1ccc(C(c2ccc(OC(C)=O)cc2)c2ccccn2)cc1`, the Potency result in test [1], in test [2] and in test [3] was “inactive” in each case.

For `c1ccc2sc(SN(C3CCCCC3)C3CCCCC3)nc2c1`, the Potency entry in test [1], in test [2] and in test [3] was “inactive” each time.

On to `CC(O)C(C)O` (configuration not stated), for which the Potency result in test [1], in test [2] and in test [3] was “inactive” each time.

Consider `CCOC(=O)C1CC(=O)C(=C(O)C2CC2)C(=O)C1` (configuration not stated), for which the Potency result in test [1], in test [2] and in test [3] was “inactive” each time.

Values taken from PubChem BioAssay (Tox21).
